Screening results (PubChem)
Compounds with a hit are over-represented: about 2.3% of the library has one in this group of screens.
AMA1 RON2 block – disrupts binding of P. falciparum AMA1 to RON2; AlphaScreen AMA1-biotinylated RON2 peptide binding; Potency, µM (top dose mostly 58.2 µM), for the others: at the highest dose activity change, negative = inhibition, usual class: inhibitors; 0.2% of 360,000 active;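 further: 0% = vehicle wells and -100% = peptide control; nearly all actives have a fitted effect of over 45% in size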
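AMA1 (3D7) with his tag at 25 nM final met compounds first, then biotinylated RON2 peptide at 25 nM; detection used donor plus acceptor beads, 10 µg/mL apiece, read by AlphaScreen after 30 min at room temperature.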
AmpC inh detg – inhibitors of E. coli AmpC beta-lactamase with detergent; AmpC hydrolysis of nitrocefin, absorbance 480 nm, 0.01% Triton; Potency, µM (top dose mostly 114 µM), inactives show top-dose activity change, negative = inhibition, usual class: inhibitors; 0.041% of 370,000 active; AID 485294;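 further: 0% = no-compound wells and -100% = no-enzyme wells; nearly all actives have a fitted effect of over 25% in size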
Target sequence (P00811 whole entry, looked up): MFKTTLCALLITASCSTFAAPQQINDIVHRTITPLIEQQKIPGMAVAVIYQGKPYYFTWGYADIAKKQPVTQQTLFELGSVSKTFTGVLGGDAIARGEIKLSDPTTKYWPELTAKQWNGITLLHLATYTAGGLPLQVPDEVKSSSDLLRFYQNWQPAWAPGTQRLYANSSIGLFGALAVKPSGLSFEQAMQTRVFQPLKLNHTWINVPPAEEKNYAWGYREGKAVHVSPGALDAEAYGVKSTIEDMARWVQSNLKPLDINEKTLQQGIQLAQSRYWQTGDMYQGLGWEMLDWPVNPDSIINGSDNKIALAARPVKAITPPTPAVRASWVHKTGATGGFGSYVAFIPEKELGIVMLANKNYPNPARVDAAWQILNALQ
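20 mM phosphate pH 7.0 + 0.01% (detergent screen) or 0.0001% Triton X-100; 5.3 nM AmpC reagent; cpd preinc 15 min RT; nitrocefin (800 uM stock) to start; A480 q20 s × 4 min; Activity was normalised to no-enzyme and no-compound control wells.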
LASV entry inh – Lassa virus entry inhibition; Lassa virus pseudotype entry inhibition, cell reporter; Potency, µM (highest dose often 37.9 µM), for the others: at the top dose activity change, negative = inhibition, actives largely listed as inhibitors; 1.2% of 300,000 active; calls by dose curve; tested in HEK293 cells; further: nearly all actives have a fitted effect of over 50% in size
AmpC inh no detg – AmpC beta-lactamase inhibition without detergent. P00811. AmpC nitrocefin hydrolysis, absorbance 480 nm, 0.0001% Triton. Potency, µM (top dose mostly 57.1 µM), inactives show at the highest dose activity change, negative = inhibition, usual class: inhibitors. 0.52% of 330,000 active. AID 485341;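 further: plate controls were no compound for no effect and no enzyme for full effect; nearly all actives have a fitted effect of over 20% in size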
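20 mM phosphate pH 7.0 + 0.01% (detergent screen) or 0.0001% Triton X-100; 5.3 nM AmpC reagent; cpd preinc 15 min RT; nitrocefin (800 uM stock) to start; A480 q20 s × 4 min; Activity was normalised to no-enzyme and no-compound control wells.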
MARV entry inh – blocks Marburg virus binding to or entry into cells; Marburg virus pseudotyped entry inhibition, cell reporter; AID 540276; 1.8% of 300,000 active; Potency, µM (top dose mostly 37.8 µM), inactives show at the top dose activity change, negative = inhibition, actives largely listed as inhibitors; calls by dose curve; tested in HEK293 cells
* = called active by the depositor; ? = inconclusive; · = no result shown; [ ] = another dose, or the depositor's remark. Unless noted, the call rests on the fitted dose curve; in most records, active means well fitted curve in the direction sought with a large enough effect; inconclusive means small, poorly fitted or top-dose-only effect, or another doubt; inactive means no such curve, though single readings can be large; an effect the other way counts as inactive or inconclusive. Unless noted, on the % scale 0 is the no-effect control and ±100 the full control effect; potency means the concentration at half of the fitted maximal effect.

SMILES | AMA1 RON2 block | AmpC inh detg | LASV entry inh | AmpC inh no detg | MARV entry inh
COCCN1C(=O)C2=C(C1=O)C1N(C)c3ccccc3[C@@]13C[C@@H](CO)N(C(=O)c1ccc(Br)cc1)C3=N2 (stereo not given in full) | · | · | ? | · | -7.4%[14.2 µM]
O=C(CCn1cnc(-c2ccccc2)c1-c1ccccc1)N/N=C/c1ccccc1O | 33.2% | -8.1% | 23.1µM* | 22.4% | ?
O=C(C=Cc1cccnc1)c1ccccc1 | 7.2% | · | ? | · | 12.6µM*
O=C(CSc1nc2ccccc2c(=O)n1-c1ccc(F)cc1)NCc1ccco1 | -10.2% | -11.4% | -1.0% | -53.4% | ?
Cc1ccc(NC2=C(Cl)C(=O)OC2OC(=O)c2ccc(C)cc2)cc1 (stereo not given) | -18.3% | 8.91µM* | 7.4% | -47.1% | ?
COc1ccccc1N=Nc1nc(-c2ccccc2)c(-c2ccccc2)[nH]1 | 35.5µM* | -7.2% | ? | ? | ?
CCCNC(=O)C1CCC(Cn2c(=O)c3sccc3n(CC(=O)NCc3cccc(OC)c3OC)c2=O)CC1 (stereo not given) | · | -1.7% | -0.4%[46.1 µM] | · | -2.8%[46.1 µM]
Cc1cc(=O)n2nc(N3CCC(C(=O)Nc4ccc(Br)c(C)c4)CC3)sc2n1 | · | 14.5% | 19.3%[46.1 µM] | · | -18.3%[46.1 µM]
O=C(Nc1ncc(Cc2cccc(C(F)(F)F)c2)s1)c1ccc(-c2cccc([N+](=O)[O-])c2)o1 | 50.1% | 0.3% | ? | ? | 15.8µM*
COc1ccc(Cl)cc1NC(=O)COc1ccc(S(=O)(=O)N2CCOCC2)cc1C | 0.1% | 28.2µM* | · | -19.0% | 8.0%[46.1 µM]
Cc1nn2c(=O)cc(COC(=O)c3ccccc3NC(=O)c3cccs3)nc2s1 | · | 6.7% | 7.2%[46.1 µM] | · | ·
Cc1cc(N2CCCC2=O)cc(C)c1S(=O)(=O)NCCOc1ccc(C(C)(C)C)cc1 | -4.6% | -7.8% | 11.6µM* | 9.8% | ?
CN(C)c1ccc(/C=N/N=C2/NC(=O)/C(=C/c3ccc([N+](=O)[O-])cc3)S2)cc1 | -8.1% | -8.1% | 2µM* | -19.6% | ?
O=C(NCCCn1ccnc1)Nc1cccc(Cl)c1 | 25.1µM* | 0.3% | 0.7% | -6.2% | -14.3%
c1ccc(OCCSc2nnc3sc4ccccc4n23)cc1 | 10.2% | -9.5% | 10.3µM* | -6.2% | 2.06µM*
COc1ccc(CC(=O)Nc2cccc(/C(C)=N/NC(=O)c3cccc([N+](=O)[O-])c3)c2)cc1 | 75.5% | 2.2% | 11.2µM* | ? | ?
CCCOC(=O)c1ccc(Oc2c(-c3ccc(OC)cc3O)n[nH]c2C)cc1 | 105.0% | 9.4% | 11.2µM* | -38.9% | -15.5%
CC1=NN(c2ccc(S(=O)(=O)O)cc2C)C(=O)C1 | 7.8% | -8.5% | 19.7% | -13.0% | -3.2%[46.1 µM]
CS(=O)(=O)c1cccc(NC(=O)C2CC2)c1 | 3.1% | -3.9% | 1.0%[46.1 µM] | -4.4% | -6.9%[46.1 µM]
CC1N=C2C(=O)OC3C=CC=CC3=C2N1c1ccccc1 (stereo not given) | · | · | · | · | 4.0%
CCC(=O)Nc1ccc2nc(SCCOc3ccc(C)cc3OC)sc2c1 | · | 14.7% | -8.7%[46.1 µM] | · | ?
O=C(Nc1ccc(Oc2ccccc2)cc1)C1CC1 | 8.6% | ? | -17.1% | -21.1% | ?
c1ccc2c(c1)[nH]c1nc(SCCN3CCOCC3)nnc12 | 0.0% | 0.1% | ? | -8.5% | ?
CN(c1ccc(OCC(=O)Nc2ccc3[nH]c(=O)[nH]c3c2)cc1)S(=O)(=O)c1ccc(Cl)cc1 | -1.0% | ? | 23.1µM* | -25.9% | ?
COc1ccccc1-c1cc(C(=O)Nc2c(C)nn(Cc3ccc(Cl)cc3)c2C)no1 | · | 20.5% | ? | · | 10µM*
SMILES | AMA1 RON2 block | AmpC inh detg | LASV entry inh | AmpC inh no detg | MARV entry inh
O=C(CSc1cn(CCNC(=O)c2cccs2)c2ccccc12)NC1CCCC1 | 13.9% | ? | · | 28.2µM* | ·
CC(=O)n1nc(-c2ccccc2)nc1NCc1ccc(N(C)C)cc1 | 8.91µM* | 1.8% | ? | 21.1% | 13.4%[46.1 µM]
CCCOC(=O)c1ccc(Oc2c(-c3ccc(O)cc3O)n[nH]c2C)cc1 | -11.0% | 6.8% | ? | -42.7% | -9.6%
COc1ccc(NC(=O)CN2C(=O)C(c3ccccc3)=NC23CCC(C)CC3)cc1Cl (stereo not given) | · | -4.0% | -21.9%[46.1 µM] | · | 20µM*
C[C@H]1CN(Cc2ccccc2)C(=O)[C@H]1CC(=O)Nc1ccccc1 | · | · | -9.2%[46.1 µM] | · | ·
COC(=O)CN1C(=O)CSc2ccc(S(=O)(=O)Nc3cccc(Cl)c3C)cc21 | · | -3.5% | 16.1%[46.1 µM] | · | ·
COc1ccc(CNC(=O)CSc2nnc3c(n2)[nH]c2ccc(OC)cc23)cc1 | 23.9% | -8.1% | · | -6.7% | ?
Nc1ncc(Br)cc1S(=O)(=O)Nc1cc(C(F)(F)F)cc(C(F)(F)F)c1 | -20.6% | -5.4% | 14.1µM* | -32.4% | ?
COc1cccc(CN2CCN(C(=O)c3cccc4ccccc34)CC2)c1OC | -22.0% | 6.0% | 21.9% | 87.6% | ?
Cc1noc(C)c1CSc1nc2[nH]ncc2c(=O)n1-c1ccccc1 | -5.4% | -12.1% | 3.98µM* | -40.6% | ?
Cc1ccc2c(c1)-c1c(cnn1CC(=O)Nc1ccccc1N1CCN(C)CC1)CO2 | -5.0% | 0.3% | ? | 175.9% | 9.2µM*
OCCCCNCc1ccc(OCc2ccc(Cl)cc2Cl)cc1 | 0.1% | -0.1% | ? | 67.8% | 5.8µM*
Cc1ccc(C)c(N=Nc2nc3ccccc3n2C)c1 | 10.6µM* | 0.4% | ? | 5.2% | ?
Cc1ccccc1CN1CCN(C(=O)c2cccc3ccccc23)CC1 | 25.1µM* | -14.5% | · | 48.0% | ·
CCc1ccc(N/C(SCc2ccccc2C)=C(/C#N)C(=O)NCc2ccco2)cc1 | 35.1% | -1.2% | 8.2µM* | -39.5% | ?
COC(=O)N[C@@H](C=Cc1ccco1)[C@]1(C(=O)OC)CCCC1=O | · | · | · | · | 3.0%[14.2 µM]
CCN(CC)c1nn2c(=O)c(C(=O)NCc3ccc(OC)cc3OC)cnc2s1 | · | 14.3% | 29.3%[46.1 µM] | · | ·
Cc1c(CCNC(=O)C(C)(C)C)sc2nc(-c3ccc(F)cc3)nn12 | · | -2.4% | -24.8%[46.1 µM] | · | ·
O=C(/C=C/c1ccccc1)NC(=S)Nc1cccnc1 | 1.8% | 2.9% | -2.6% | -14.0% | 11.6µM*
COc1ccc(N(C(=O)c2snc(C(N)=O)c2N)C(C(=O)NCc2ccccc2)c2ccc(F)cc2)c(OC)c1 (stereo not given) | -14.8% | 1.3% | 8.91µM* | 47.1% | ?
O=C1CCCN1c1ccc(S(=O)(=O)NCCOc2ccccc2)cc1 | 35.5% | -5.4% | 16.7% | -57.2% | -14.2%
COc1ccc(-c2cc(C(=O)Nc3c(C)nn(Cc4ccc(Cl)cc4)c3C)no2)cc1 | 4.6% | 6.4% | -6.4% | -0.4% | 23.1µM*
